# Only some compounds are listed: those with a hit (about 4.8% of all), similar ones and a draw of the others.
# DAX1 inh-1 – DAX1 (NR0B1) inhibitors on StAR promoter, primary screen, cell-based, luminescence, SF-1 (NR5A1), full-length DAX-1 | inhibition, % at 6.8 µM | hit rate 1.1% among 370,000 | HEK293T StAR-luciferase reporter, SF-1/DAX-1 repression relief | AID 652010, 2013;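 active means inhibition above the mean over all tested compounds plus 3 SD, cut at about 3.6% in these data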;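 further: 0% = DAX-1 cells with DMSO and 100% = cells lacking DAX-1 with DMSO; higher inhibition means more luminescence from relief of DAX-1 repression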
# hcDAF12 agonist – H. contortus DAF-12 nuclear receptor activators, primary screen, cell-based, luminescence, HEK293, lit1-tk-luc reporter | HEK293 hcDAF-12 lit1-tk-luc reporter; 0% DMSO, 100% Δ7-dafachronic acid | activation, % at 6.8 µM | hit rate 1.4% among 370,000 | AID 652067, 2013;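 active means activation above the mean of all tested compounds plus 3 SD, cut at about 5.5% in these data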;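 further: 100% = response to 3 µM Δ7-dafachronic acid high control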
# ssDAF12 agonist – S. stercoralis DAF-12 nuclear receptor activators, primary screen, cell-based, luminescence, HEK293, GRIP1 co-expression, lit1-tk-luc; HEK293 ssDAF-12/GRIP1 lit1-tk-luc reporter; % of 3 µM dafachronic acid response; activation, % at 6.8 µM; hit rate 1% among 370,000; AID 652126, 2013;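 active means activation above the mean over all tested compounds plus 3 SD, cut at about 0.9% in these data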;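 further: 0% = DMSO-only wells and 100% = 3 µM delta7-dafachronic acid wells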
# hgDAF12 agonist – H. glycines DAF-12 receptor agonists, primary screen, cell-based, luminescence, HEK293, GAL4 fusion, UAS-luciferase | HEK293 GAL4-hgDAF12 UAS-luciferase reporter, agonist luminescence; normalized to butyrate control | Nuclear hormone receptor DAF-12 (Heterodera glycines), GAL4 fusion | activation, % at 6.8 µM | hit rate 1.8% among 370,000;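 active means activation above a cutoff set at the mean of all screened compounds plus 3 SD, cut at about 10% in these data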;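 further: 0% = DMSO wells and 100% = sodium butyrate wells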
# SMARCA2 activ – SMARCA2 (BRM) function activators, primary screen, cell-based, luminescence, high throughput | hit rate 1% among 370,000 | activation, % at 9.1 µM | MG213 cells, MMTV-luciferase reporter, dexamethasone, overnight; in the data active means activation above about 7.8%;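 further: 0% = vehicle wells and 100% = reference activator wells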
# DAX1 inh-2 – DAX1 (NR0B1) inhibitors, primary screen, cell-based, HEK293, Gal4-DAX1, luciferase luminescence. Nuclear receptor subfamily 0 group B member 1 (Homo sapiens), P51843. HEK293 Gal4-DAX1 luciferase reporter. inhibition, % at 6.75 µM. hit rate 0.99% among 340,000;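 active means inhibition above the mean over all tested compounds plus 3 SD, cut at about 4.2% in these data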;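 further: 0% = DAX1-transfected cells with DMSO and 100% = empty-vector control cells with DMSO; inhibition shows as a rise in luminescence from relieved DAX1 repression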
# Target sequence (P51843 207-470 limits assumed): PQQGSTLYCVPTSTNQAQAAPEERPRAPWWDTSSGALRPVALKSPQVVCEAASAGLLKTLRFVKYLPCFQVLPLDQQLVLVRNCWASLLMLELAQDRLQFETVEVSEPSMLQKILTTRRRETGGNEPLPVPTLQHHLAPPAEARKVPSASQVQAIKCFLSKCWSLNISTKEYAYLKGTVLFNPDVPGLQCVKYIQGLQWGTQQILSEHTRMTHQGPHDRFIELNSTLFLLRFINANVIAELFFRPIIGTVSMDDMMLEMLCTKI
# SMARCA2 conf – SMARCA2 (BRM) function activators, confirmation, cell-based, luminescence, triplicate. shares compounds with SMARCA2 activ. MG213 cells, MMTV-luciferase with dexamethasone, overnight; MG213 cells expressing E1A, Rb sequestered; DMSO wells 0%, reference activator 100%. hit rate 30% among 3,500. activation, % at 9.1 µM;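 active means activation above its plate's cutoff, the mean activation of tested wells plus 3 SD, cut at about 7.9% in these data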
# VP16 Luc act – GAL4-VP16 luciferase reporter activation, counter-screen for SMARCA2 (BRM) activator project, cell-based, pG5luc, luminescence, high throughput; shares compounds with SMARCA2 activ; HEK293 GAL4-VP16 pG5luc reporter; scaled: DMSO wells 0%, SAHA wells 100%; activation, % at 9.1 µM; hit rate 41% among 3,500; AID 686939, 2013;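 active means activation above the solvent-only control well mean plus 3 SD, averaged across control plates, cut at about 5.2% in these data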
# Starred values were filed as active, the others as inactive; · = no result shown.
SMILES,DAX1 inh-1,hcDAF12 agonist,ssDAF12 agonist,hgDAF12 agonist,SMARCA2 activ,DAX1 inh-2,SMARCA2 conf,VP16 Luc act
Cc1ccc2cccc(N=Cc3c(C)[nH]n(-c4ccccc4)c3=O)c2n1,-1,2,-1,-2,14*,1,-13,8.1*
COc1ccc(/C=N/NC(=O)c2ccc3c(c2)OCO3)cc1,0,0,-1,3,5,1,·,·
C=CCNC(=O)N1CCC(c2nc3ccc(Cl)cc3[nH]2)CC1,1,1,-1,-4,9.7*,·,-3,2
CCN(CC)CCNC(=O)Cc1c(C(=O)O)n(C)c2ccccc12,-1,-2,-1,2,9.5*,2,-1,0
CCCCCOc1ccc(C(=O)N(Cc2ccco2)C2CCS(=O)(=O)C2)cc1 (centres undefined),0,-1,-2,1,8.9*,0,-3,0
COc1ccc([C@H]2CC(=O)C[C@@H](CCn3cc(-c4ccc(F)cc4)nn3)O2)cc1,0,1,-1,-1,9.6*,·,-3,1
CC(NC(=O)COC(=O)Cc1ccccc1[N+](=O)[O-])c1ccccc1 (centres undefined),0,0,-1,2,1,0,·,·
CC(C)C(=O)N=c1sc2cc(F)cc(F)c2n1C,0,1,-1,-2,-1,0,·,·
Clc1ccc(-c2nc(Cc3ccccc3Cl)no2)cc1,0,-1,-1,3,1,1,·,·
N#Cc1cnc2sc3ccccc3n2c1=N,2,3,0,7,9.5*,1,9.2*,7.0*
O=c1c2sc3ccccc3c2[nH]c(=S)n1CCN1CCOCC1,2,-1,0,1,4,0,·,·
COc1ccc(-c2cc(=O)n(CCC#N)[nH]2)cc1,-3,1,0,-5,13*,-2,0,2
COc1cccc(-c2onc3ccc(C(C)=O)cc23)c1,1,2,-1,2,8.4*,2,6,2
Cc1ccccc1NC(=O)C1COc2ccccc2O1 (centres undefined),0,0,0,2,0,2,·,·
Cc1cc(C)cc(C(=O)NCC(=O)OCN2C(=O)c3ccccc3C2=O)c1,-1,0,0,0,0,0,·,·
COCCSc1nnc(NC(=O)c2ccc3c(c2)OCO3)s1,1,-1,0,3,3,3,·,·
COc1ccc(OCCSc2nc(N)cc(N)n2)cc1,3,1,-1,3,11*,0,8.6*,8.5*
COc1cc(C)ccc1S(=O)(=O)NC1CC(C)(C)NC(C)(C)C1,0,-2,-1,-2,-3,2,·,·
CCCn1c(N)c(NCCN2CCOCC2)c(=O)[nH]c1=O,0,-1,-2,0,-2,1,·,·
O=[N+]([O-])c1cc(Cl)ccc1NCCNS(=O)(=O)c1ccccc1,1,-1,-2,0,16*,1,-1,1

# Screening results from PubChem BioAssay.
